This passage reports inhibition results from PubChem BioAssay AID372 (MTDP, 2006).

Molecules are shown by their SMILES. “And” between values parts separate entries of the source, which are not always exact repeats. Equal entries are not always repeated. The whole screen tested about 100,000 compounds, of which about 770 (0.77%) were called active. Cut-off read from the data, not from the text of the source: active = inhibition above about 50%; inactive = the rest. The full list was thinned out, with actives kept by preference.

The experiment deals with Gag-Pol polyprotein (Human immunodeficiency virus type 1 group M subtype B (isolate HXB2)) (UniProt P04585). As to the kind of experiment: RNase H inhibition, HIV 1 Gag Pol polyprotein, FRET biochemical assay, screening (AID 372). The settings on record: HIV-1 RT RNase H, FRET RNA/DNA substrate fluorescence; at 10 µM; hits give high values.
In the case of `Cn1cccc1/C=C1/C(=O)NC(=S)N(c2ccc(Cl)cc2)C1=O`, the inhibition (in general, the percentage by which the read-out fell short of the control) was 41% (inactive).

Regarding `O=C1NC(=O)N(c2cccc(Br)c2)C(=O)/C1=C/c1ccco1`, the inhibition was 19% (inactive).

With `Cc1cc(-c2ccc(C=C3C(=O)NC(=O)NC3=O)o2)ccc1[N+](=O)[O-]`, the inhibition was 67% (active).

For the compound `N#CC(C#N)=Cc1ccc(Cl)cc1Cl`, the inhibition is 3% (inactive).

Consider `Cc1ccc(C2c3c(c4ccccc4oc3=O)Oc3c2c(=O)oc2ccccc32)cc1`, for which the inhibition was 11% (inactive).

As for `O=C1NC(=S)NC(=O)C1=Cc1ccccc1OS(=O)(=O)c1ccc2ccccc2c1`, the inhibition is 21% (inactive).

As to `O=C(COc1ccc2ccccc2c1)N1CCN(Cc2ccc(F)cc2)CC1`, the inhibition was 0% (inactive).

For `COc1ccc(C=C(C#N)C#N)cc1C`, the inhibition was 44% (inactive).

Regarding `Cc1ccc(OCCn2cc(/C=C3/C(=O)NC(=O)N(Cc4ccco4)C3=O)c3ccccc32)cc1`, the inhibition is 52% (active).

As for `Cc1cc(OCc2ccc(Cl)cc2)c2c3c(c(=O)oc2c1)CCC3`, the inhibition is 3% (inactive).

Regarding `CCOC(=O)C1=C(C)OC(N)=C(C(=O)OCCOC)C12C(=O)Nc1ccccc12` (centres undefined), the inhibition was 0% (inactive).

With `CN1C(=O)NC(=O)/C(=C/c2ccc(-c3ccc([N+](=O)[O-])cc3Br)o2)C1=O`, the inhibition was 26% (inactive).

`O=C1NC(=S)NC(=O)C1=Cc1ccc(-c2ccc(C(=O)O)cc2)o1`: the inhibition was 14% (inactive).

For the compound `CCOc1cccc(=[O+]CC)c2c(C)oc(C)c12`, the inhibition was 2% (inactive) and 12% (inactive).

As to `COc1cc(C)c(C=C(C#N)C#N)cc1C`, the inhibition was 50% (active).

In the case of `O=C1NC(=S)NC(=O)C1=Cc1ccc(-c2ccc(C(=O)O)c(Cl)c2)o1`, the inhibition was 17% (inactive).

As for `O=C1NC(=S)NC(=O)C1=Cc1ccc(-c2ccc(Br)c(Cl)c2)o1`, the inhibition was 54% (active).

Turning to `COc1cccc(C=C2C(=O)NC(=S)NC2=O)c1`, the inhibition is 7% (inactive).

As to `COc1ccc(Br)cc1CN1CCN(C(=O)COc2ccc3ccccc3c2)CC1`, the inhibition is 42% (inactive).

As for `CSc1ccc(CN2CCN(c3ccccc3C)CC2)cc1`, the inhibition was 7% (inactive).

`COc1ccc(/C=C2/C(=O)N(c3ccccc3)C(=S)N(c3ccccc3OC)C2=O)c(OC)c1`: the inhibition is 5% (inactive).

On to `CN1C(=O)C(Cc2c[nH]c3ccccc23)C(=O)N(C)C1=O`, for which the inhibition is 0% (inactive).

`O=C(COc1ccccc1)Nc1ccc(Cl)cc1C(=O)c1ccccc1`: the inhibition is 37% (inactive).

For the compound `CC(=O)OC1CCC2(C)C(=CCC3C4C/C(=C\c5ccc([N+](=O)[O-])cc5)C(=O)C4(C)CCC32)C1` (centres undefined), the inhibition is 9% (inactive).

For the compound `O=C(COc1ccc([N+](=O)[O-])cc1)Nc1ccc(Br)cc1C(=O)c1ccccc1`, the inhibition is 49% (inactive).

Consider `CCc1ccc(CN2CCN(C(=O)COc3ccc4ccccc4c3)CC2)cc1`, for which the inhibition is 19% (inactive).

Regarding `O=C1NC(=S)NC(=O)C1=Cc1ccc(-c2cc(Cl)c([N+](=O)[O-])cc2Cl)o1`, the inhibition is 50% (active).

As to `Cc1cc(-c2ccc(C=C3C(=O)NC(=S)NC3=O)o2)c(C)c([N+](=O)[O-])c1`, the inhibition is 27% (inactive).

Consider `Cc1ccc(C)c(N2CCN(Cc3ccccc3Br)CC2)c1`, for which the inhibition is 6% (inactive).

On to `CN1C(=O)C(=Cc2ccc(-c3cccc([N+](=O)[O-])c3)o2)C(=O)N(C)C1=S`, for which the inhibition is 21% (inactive).

As for `O=C(COc1ccc2ccccc2c1)N1CCN(Cc2ccc([N+](=O)[O-])cc2)CC1`, the inhibition is 13% (inactive).

As for `O=C(c1cccs1)C1CN2CCC1CC2` (centres undefined), the inhibition is 0% (inactive).

`O=C1NC(=O)C(=Cc2cccn2-c2ccc(Br)cc2)C(=O)N1`: the inhibition was 50% (active).

As for `Cc1cc([N+](=O)[O-])c(C)cc1-c1ccc(C=C2C(=O)NC(=O)NC2=O)o1`, the inhibition was 16% (inactive).

As to `O=c1c2ccccc2nc(CSc2ncnc3ccccc23)n1-c1ccccc1`, the inhibition was 16% (inactive).

Regarding `O=c1c2ccccc2nc(-c2ccccn2)n1-c1ccc(Cl)cc1`, the inhibition was 4% (inactive).

With `CC12CCC3C(CC=C4CC(O)CCC43C)C1C/C(=C\c1ccc(F)cc1)C2=O` (centres undefined), the inhibition is 11% (inactive).

In the case of `O=[N+]([O-])c1ccc(N2CCCC2)c(F)c1Br`, the inhibition is 34% (inactive).

Regarding `COc1cccc(C=C2C(=O)NC(=O)NC2=O)c1OC`, the inhibition was 10% (inactive).

Turning to `CN1C(=O)C(=Cc2ccc(N3CCCCCC3)o2)C(=O)N(C)C1=S`, the inhibition was 26% (inactive).

Consider `CC(C)OC(=O)N1CCN(/C(N)=N/[N+](=O)[O-])CC1`, for which the inhibition was 7% (inactive).

`COc1ccc(OCC(=O)Nc2ccc(Br)cc2C(=O)c2ccccc2)cc1`: the inhibition was 51% (active).

With `CC12CCC3C(CC=C4CC(O)CCC43C)C1C/C(=C\c1ccc([N+](=O)[O-])cc1)C2=O` (centres undefined), the inhibition was 55% (active).

Turning to `O=C1NC(=S)NC(=O)C1=Cc1ccc(OCc2ccc(Br)cc2)cc1`, the inhibition was 59% (active).

Take `O=[N+]([O-])c1ccc(N2CCNCC2)cc1N1CCOCC1`: the inhibition was 3% (inactive).

Regarding `C=CCN1C(=O)NC(=O)C(=Cc2cccn2C)C1=O`, the inhibition is 0% (inactive).

Turning to `CCOc1ccc(C=C2C(=O)NC(=S)NC2=O)cc1`, the inhibition is 12% (inactive).

Consider `Cc1cccc(-n2c(/C=C3\C(=O)Nc4ccccc43)nc3ccc(I)cc3c2=O)c1`, for which the inhibition was 15% (inactive).

Regarding `FC(F)(F)c1ccc(CN2CCN(c3cccc(Cl)c3)CC2)cc1`, the inhibition is 12% (inactive).

Regarding `N/C(=N\[N+](=O)[O-])N/N=C\c1ccc(-c2ccc([N+](=O)[O-])cc2)o1`, the inhibition was 28% (inactive).

In the case of `Cc1ccccc1CN1CCN(C(=O)COc2ccc3ccccc3c2)CC1`, the inhibition is 42% (inactive).

Turning to `O=C(COc1ccc2ccccc2c1)N1CCN(Cc2ccccc2[N+](=O)[O-])CC1`, the inhibition is 50% (active).

For `COc1cc(/C=C2\C(=O)NC(=O)N(c3ccccc3)C2=O)c([N+](=O)[O-])cc1OC`, the inhibition was 5% (inactive).

With `Cc1c(-c2ccc(C=C3C(=O)NC(=S)NC3=O)o2)ccc([N+](=O)[O-])c1C`, the inhibition was 43% (inactive).

Regarding `O=C1NC(=S)NC(=O)C1=Cc1cccc(OS(=O)(=O)c2ccc3ccccc3c2)c1`, the inhibition is 53% (active).

As for `Cc1ccc(-c2ccc(C=C3C(=O)NC(=S)NC3=O)o2)cc1[N+](=O)[O-]`, the inhibition was 62% (active).

For `Cc1ccc(C)c(COc2cc(C)cc3oc(=O)c4c(c23)CCC4)c1`, the inhibition was 0% (inactive).

On to `O=C(COc1ccc2ccccc2c1)N1CCN(Cc2ccccc2C(F)(F)F)CC1`, for which the inhibition was 51% (active).

`O=C1NC(=O)N(Cc2ccccc2)C(=O)/C1=C/c1ccc(O)c(O)c1`: the inhibition is 11% (inactive).

`COc1ccc(CN2CCN(Cc3cccc(OC)c3)CC2)cc1`: the inhibition was 7% (inactive).

Consider `Cc1c(-c2ccc(C=C3C(=O)NC(=O)NC3=O)o2)ccc([N+](=O)[O-])c1C`, for which the inhibition is 18% (inactive).

Regarding `C=CCN1C(=O)/C(=C\c2ccc(-c3cccc(Cl)c3Cl)o2)C(=O)NC1=S`, the inhibition is 55% (active).

Turning to `COc1ccc(CN2CCN(CCO)CC2)c(OC)c1`, the inhibition was 9% (inactive).

`N#CC(C#N)=Cc1ccc(C(F)(F)F)cc1`: the inhibition is 1% (inactive).

On to `CSc1ccc(C2C(C#N)=C(N)Oc3c2c(=O)oc2ccccc32)cc1` (centres undefined), for which the inhibition was 7% (inactive).

Consider `O=C1NC(=S)NC(=O)C1=Cc1ccc(-c2ccc([N+](=O)[O-])cc2Br)o1`, for which the inhibition is 56% (active).

For `CN1C(=O)/C(=C\c2cn(Cc3ccccc3)c3ccccc23)C(=O)NC1=S`, the inhibition was 15% (inactive).

As to `C=CCN1C(=O)/C(=C\c2ccc(C)o2)C(=O)NC1=S`, the inhibition was 13% (inactive).

As for `O=C1NC(=S)N(c2cccc(Cl)c2Cl)C(=O)/C1=C/c1ccc(-c2ccc(C(=O)O)cc2)o1`, the inhibition was 12% (inactive).

`O=C1NC(=S)NC(=O)C1=Cc1ccc(-c2ccc(Cl)c(Cl)c2)o1`: the inhibition is 0% (inactive).

Regarding `Cc1ccc(-c2ccc(C=C3C(=O)NC(=S)NC3=O)o2)c(Br)c1`, the inhibition was 36% (inactive).

As to `Oc1c(I)cc(I)cc1CN1CCN(c2ccccc2F)CC1`, the inhibition is 8% (inactive).

As to `O=C(Nc1ccc(Cl)cc1C(=O)c1ccccc1)c1ccc([N+](=O)[O-])cc1`, the inhibition was 16% (inactive).

On to `C=CCN1C(=O)NC(=O)/C(=C\c2ccc(O)c(OC)c2)C1=O`, for which the inhibition was 0% (inactive).

On to `O=C1NC(=S)NC(=O)C1=Cc1ccc(OCc2cccc(C(=O)O)c2)cc1`, for which the inhibition is 5% (inactive).

Regarding `C=CCN1C(=O)NC(=O)/C(=C/c2ccc(O)c(O)c2)C1=O`, the inhibition was 60% (active).

Consider `Cc1cc(-c2ccc(C=C3C(=O)NC(=S)NC3=O)o2)cc([N+](=O)[O-])c1C`, for which the inhibition was 35% (inactive).

Consider `CCOc1ccc(N2C(=O)CC(=O)NC2=S)cc1`, for which the inhibition was 11% (inactive).

On to `Cc1cc(C)cc(N2C(=O)NC(=O)/C(=C\c3cccn3-c3ccccc3)C2=O)c1`, for which the inhibition is 28% (inactive).

As to `COc1ccc(Br)cc1CN1CCN(C(=O)COc2ccc(Cl)cc2)CC1`, the inhibition was 52% (active).

On to `O=C1NC(=O)C(=Cc2ccccc2F)C(=O)N1`, for which the inhibition was 3% (inactive).

Turning to `Cc1ccc(-c2nn(-c3ccccc3)cc2C=C2C(=O)NC(=S)NC2=O)o1`, the inhibition was 21% (inactive).

On to `CCN1C(=O)/C(=C/c2cccn2C)C(=O)NC1=S`, for which the inhibition was 51% (active).

On to `COc1ccc(C2c3c(c4ccccc4oc3=O)Oc3c2c(=O)oc2ccccc32)cc1Cn1nc(C)c([N+](=O)[O-])c1C`, for which the inhibition was 16% (inactive).

For `Cc1ccc(-n2c(C)cc(/C=C3/C(=O)NC(=O)N(Cc4ccco4)C3=O)c2C)cc1`, the inhibition is 16% (inactive).

Consider `COc1cc(/C=C(\C)[N+](=O)[O-])cc(OC)c1OC`, for which the inhibition was 4% (inactive).

With `COc1cc(OC)c(OC)cc1C=C(C#N)C#N`, the inhibition was 4% (inactive).

Consider `COc1ccc(N2C(=O)/C(=C\c3ccoc3)C(=O)NC2=S)cc1`, for which the inhibition is 44% (inactive).

For `O=C(O)c1cn(Cc2ccccc2)c2ccccc12`, the inhibition is 8% (inactive).

In the case of `Cc1ccccc1-n1c(/C=C/c2ccc(Br)cc2)nc2ccccc2c1=O`, the inhibition was 3% (inactive).

As to `N/C(=N\[N+](=O)[O-])N/N=C\c1ccc(-c2ccc(Cl)c([N+](=O)[O-])c2)o1`, the inhibition is 56% (active).

`O=C1NC(=S)N(c2ccccc2)C(=O)/C1=C/c1ccco1`: the inhibition is 36% (inactive).

Take `O=C1NC(=S)NC(=O)C1=Cc1ccc(-c2cc(Cl)ccc2Cl)o1`: the inhibition is 0% (inactive).

As for `CCOC(=O)C1=C(N)OC(C)=C(C(C)=O)C12C(=O)Nc1ccccc12` (centres undefined), the inhibition is 10% (inactive).
